Pf growth 96h: P. falciparum growth inhibition at 96 hour, primary screen for plastid delayed-death inhibitors. P. falciparum luciferase reporter growth, 96 h. Potency, µM (series often up to 28.7 µM), for the others: at the top dose activity change, negative = inhibition, most hits filed as inhibitors. 6.9% of 320,000 active. AID 504834; active = well fitted inhibition curve with a large enough effect; inconclusive = small, poorly fitted or top-dose-only effect, or another doubt; inactive = no such curve, though single readings can be large or run the other way; also: potency is read from the fitted curve at half-maximal effect; % is scaled to controls: 0 for no effect and ±100 for the full control effect
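Delayed-death screen, second-generation endpoint: infected erythrocytes, 2% hematocrit, 0.05% parasitemia final; 96 hours at 37 C, 5% CO2; luciferase detection reagent; luminescence decrease equals reduced growth.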
Shiga toxin inh: blocks Shiga toxin action in Vero cells | 9.2% of 290,000 active | AID 2315 | Vero cells, Shiga toxin protein synthesis inhibition reporter | inhibition, % at 38.7 µM; in the data active = inhibition mostly above about 28%, no sharp cut-off; inactive = mostly below about 43%; also: 0% is about no effect
Cycloheximide cs: counter-screen for Shiga toxin inhibitors: cycloheximide protein synthesis inhibition. cell reporter, cycloheximide protein synthesis inhibition counterscreen. max response, %. 12% of 300,000 active. AID 2314; in the data active = max response mostly above about 13%, no sharp cut-off; inactive = mostly below about 14%; also: read at 38.3 µM for the half of the compounds with a filed dose; 0% is about no effect
SARS PLpro yeast: inhibitors of SARS-CoV papain-like protease in yeast. S. cerevisiae expressing SARS-CoV PLpro, growth rescue. Potency, µM (series often up to 32.9 µM), for inactives: at the highest dose activity, positive = growth rescue, most hits filed as activators. 0.19% of 330,000 active; also: potency is read from the fitted curve at half-maximal effect; 0% is about no effect; nearly all actives have a fitted effect of over 55% in size
Pf growth 48h: inhibits P. falciparum growth in the first generation, 48 h. P. falciparum luciferase growth in erythrocytes, 48 h. Potency, µM (highest dose often 28.7 µM), for the others: at the highest dose activity change, negative = inhibition, actives largely listed as inhibitors. 5.9% of 310,000 active. AID 504832; active = well fitted inhibition curve with a large enough effect; inconclusive = small, poorly fitted or top-dose-only effect, or another doubt; inactive = no such curve, though single readings can be large or run the other way; also: potency is read from the fitted curve at half-maximal effect; % is scaled to controls: 0 for no effect and ±100 for the full control effect
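Firefly luciferase activity from engineered P. falciparum reports growth; inhibitors lower the luminescent signal. Cultures contained 2% hematocrit erythrocytes at 0.1% final parasitemia.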
NS1 inh: influenza NS1 inhibition; 0.4% of 270,000 active; AID 2326; Potency, µM (top dose mostly 46.1 µM), for the others: at the top dose activity, positive = more growth; also: potency is read from the fitted curve at half-maximal effect; actives are rising curves; nearly all actives have a fitted effect of over 50% in size
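S. cerevisiae expressing influenza A NS1, grown in glucose, washed, then diluted 1:100 into pH 6.0 -URA galactose medium with 23 nl compound. Growth recovery read as OD600; NS1-free strain serves as control.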
Starred values were filed as active, the others as inactive; ? = inconclusive; · = no result shown; ! = not confirmed by another sample; [ ] = dose if it differs, or a comment. Rows were chosen to be rich in hits. Some 21% of all compounds tested hit in one or more screens of this group. Unless noted, calls follow the shape of the full dose curve.

SMILES | Pf growth 96h | Shiga toxin inh | Cycloheximide cs | SARS PLpro yeast | Pf growth 48h | NS1 inh
CC(C)N1CCN(C(=O)c2cccc(Cl)c2)CC1 | 6% | -4 | -4 | -2% | 9% | -11%
CC1CCCC(NC(=O)CN2C(=O)NC(c3ccccc3)(c3ccccc3)C2=O)C1C (stereo not given) | ? | · | · | 6% | 15µM* | ·
COC(=O)c1ccc(Nc2ccc3nonc3c2[N+](=O)[O-])cc1 | 14% | · | -6 | 2% | 7% | 0%
CCOc1ccc(C(=O)/C=C/c2ccccc2C(F)(F)F)cc1 | 9% | 22 | 21* | 0% | 21% | 2%
COC(=O)[C@@H](CC(C)C)NS(=O)(=O)N(Cc1ccccc1)[C@@H](CC(C)C)C(=O)OC | ? | · | · | 0% | 13µM* | ·
CCOC(=O)c1nc(N)c(C(=O)OCC)[nH]1 | · | 13 | -4 | 5% | 16% | 12%
O=C(Oc1ccc2ccc(=O)oc2c1)c1ccco1 | 13% | -1 | 4 | 7% | 161% | -30%
CC1Cc2cc(S(=O)(=O)N3CCC(C(N)=O)CC3)ccc2N1C(=O)C1CC1 (stereo not given) | 12µM* | 1 | 11 | 3% | 0% | -13%
Cc1noc(/C=C/c2ccco2)c1S(=O)(=O)N1CCC(C(=O)N2c3ccccc3CC2C)CC1 (stereo not given) | -16% | 48 | -4 | 16% | ? | 1%
COc1cc(/C=N/NC(=O)C2COc3ccccc3O2)cc(OC)c1OC (stereo not given) | 10% | 19 | -3 | 8% | -4% | -28%
O=S(=O)(NC1CCCCCC1)c1cccc2cccnc12 | 5.2µM* | 5 | -2 | 1% | -7% | -5%
N/C(=N\OC(=O)c1cc(-c2ccccc2)nc2ccccc12)c1ccc(Cl)cc1 | ? | -8 | -3 | -1% | 13% | 0%
CC1CN(C(=O)c2cc(Br)c(Br)s2)CC(C)O1 (stereo not given) | ? | · | · | 2% | 13% | ·
C=CCN(c1ccccc1)S(=O)(=O)c1cc2c(cc1C)NC(=O)CO2 | ? | 7 | -2 | 9% | 3% | 11%
O=C(NCc1ccccn1)c1ccco1 | -90%[5.75 µM] | 8 | 4 | 1% | 8% | ·
CCN(Cc1ccccc1)C(=O)COc1ccccc1 | 8.3µM* | · | 1 | -3% | 16% | -9%
Cc1ccc(OCc2cc(C(=O)N(C)Cc3nccn3C)no2)cc1C | ? | 20 | 22 | 3% | 0% | 6%
CC/C=C/CC(=O)N[C@@H](c1ccccc1)[C@@H](O)C(=O)O[C@H]1C[C@@]2(O)[C@@H](OC(=O)c3ccccc3)C3[C@](C)(C(=O)[C@H](OC(C)=O)C(=C1C)C2(C)C)[C@@H](O)C[C@H]1OC[C@@]31OC(C)=O (stereo not given in full) | 0.33µM* | 1 | 1 | 0% | 0.47µM* | -18%
COc1cc(OC)cc(C(=O)Nc2ccc3nc4n(c(=O)c3c2)CCCCC4)c1 | 13µM* | 49* | 46* | 0% | 56% | -9%
CCOC(=O)C(CS)NCCN[C@@H](CS)C(=O)OCC (stereo not given in full) | -17% | · | · | · | -13% | ·
COCCn1c(SCc2ccc(OC)c(F)c2)nnc1-c1ccncc1 | -5% | 5 | -3 | 4% | 0% | 8%
Cc1ccc(C)c(NC(=S)N2CCCCCC2)c1 | ? | -8 | 6 | ? | 8% | -5%
O=C(O)C1C2CCC(O2)C1C(=O)Nc1ccccc1Br (stereo not given) | -28% | -3 | -1 | 10% | -4% | 12%
O=C(NC(=S)/C(=C1\CCCCCN1)[N+](=O)[O-])c1ccccc1 | · | · | · | -2% | · | ·
CCCC(=O)Nc1ccc2nn(-c3ccc(OC)cc3)nc2c1 | -13% | · | 41* | -1% | 133% | -16%
SMILES | Pf growth 96h | Shiga toxin inh | Cycloheximide cs | SARS PLpro yeast | Pf growth 48h | NS1 inh
O=C(c1cc(-c2ccc(Cl)cc2)n[nH]1)N1CCc2ccccc2C1 | 10% | -4 | -5 | 1% | 5% | -4%
N=c1c2c3c(sc2ncn1Nc1ccccc1)CCC3 | 2.9µM* | -1 | 5 | 0% | 1.7µM* | -5%
Cn1cc(NC(=O)c2cc(NC(=O)c3cc(NC=O)cn3C)cn2C)cc1C(=O)NCCC(=N)N | ? | -3 | -5 | 1% | 3.4µM*! | -11%
COc1cc(OC)cc(C(=O)c2c(C)c(C#N)c3ccccn23)c1 | ? | -7 | 9 | 0% | 8.3µM* | -2%
CC(=O)Nc1nc(-c2ccc(Br)s2)cs1 | · | 63* | 25* | 9% | -47% | -9%
COc1ccc(NC(=O)C2CCCN(c3cnccn3)C2)cc1 (stereo not given) | ? | -3 | 14 | -2% | -17% | -8%
COc1cccc(/C=N/Nc2ccc([N+](=O)[O-])cn2)c1O | ? | 91* | 40* | -10% | ? | -66%
Cc1ccc(NC(=O)N2CCCCCC2)cc1 | ? | 84* | 36* | -3% | 84% | 5%
O=C(Nc1cccc(O)c1)c1ccccc1[N+](=O)[O-] | 6% | -15 | 0 | 1% | 33% | 3%
O=C(CN1CCCC1)Nc1cccc(Cl)c1Cl | -34% | · | 10 | 2% | 34% | 1%
Cc1oncc1-c1csc(-c2ccccc2)n1 | 113% | 64* | 51* | -4% | 54% | ·
COc1cccc(NC(=O)N2CCN(c3cccc(C)c3C)CC2)c1 | · | 66* | 38* | -27% | -23% | -68%
COc1ccc(-c2nnc(N(C)C(=O)c3ccno3)s2)cc1 | ? | 60* | 26* | -36% | 109% | 0%
Cc1ccc(C2=NN3C(C2)c2ccccc2OC32C(=O)Nc3ccccc32)cc1 (stereo not given) | -20% | 78* | 42* | -22% | -33% | -4%
N#C/C(=C\c1cccc([N+](=O)[O-])c1)C(=O)NCc1ccc(Cl)cc1 | ? | 14 | -3 | 0% | ? | ·
Cc1ccc(C)c(OCCn2c(CCNC(=O)C3CCCCC3)nc3ccccc32)c1 | · | 11 | 1 | · | · | ·
CCCCNC(=S)Nc1ccc(-c2nc3ccc(C)cc3s2)cc1 | 325% | 51* | 65* | 28% | 171% | 12%
